# HDAC3 inhib: human HDAC3 inhibition. recombinant HDAC3, fluorogenic peptide/trypsin coupled, fluorescence. inhibition, % at 8.3 µM. 0.15% of 320,000 active; in the data active = inhibition above about 26%, passing the limit was not always enough
# IDE cell activ: IDE (human) activation, cell-based. HEK cells, FAbeta-B cleavage, fluorescence polarization; 0% vehicle, 100% cell-free pure enzyme wells. activation, % at 5.96 µM. P14735. 0.073% of 340,000 active;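 active = activation above the mean of all tested compounds plus 3 SD, set per screening campaign, cut at about 17% in these data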
# Target sequence (P14735 whole entry, looked up): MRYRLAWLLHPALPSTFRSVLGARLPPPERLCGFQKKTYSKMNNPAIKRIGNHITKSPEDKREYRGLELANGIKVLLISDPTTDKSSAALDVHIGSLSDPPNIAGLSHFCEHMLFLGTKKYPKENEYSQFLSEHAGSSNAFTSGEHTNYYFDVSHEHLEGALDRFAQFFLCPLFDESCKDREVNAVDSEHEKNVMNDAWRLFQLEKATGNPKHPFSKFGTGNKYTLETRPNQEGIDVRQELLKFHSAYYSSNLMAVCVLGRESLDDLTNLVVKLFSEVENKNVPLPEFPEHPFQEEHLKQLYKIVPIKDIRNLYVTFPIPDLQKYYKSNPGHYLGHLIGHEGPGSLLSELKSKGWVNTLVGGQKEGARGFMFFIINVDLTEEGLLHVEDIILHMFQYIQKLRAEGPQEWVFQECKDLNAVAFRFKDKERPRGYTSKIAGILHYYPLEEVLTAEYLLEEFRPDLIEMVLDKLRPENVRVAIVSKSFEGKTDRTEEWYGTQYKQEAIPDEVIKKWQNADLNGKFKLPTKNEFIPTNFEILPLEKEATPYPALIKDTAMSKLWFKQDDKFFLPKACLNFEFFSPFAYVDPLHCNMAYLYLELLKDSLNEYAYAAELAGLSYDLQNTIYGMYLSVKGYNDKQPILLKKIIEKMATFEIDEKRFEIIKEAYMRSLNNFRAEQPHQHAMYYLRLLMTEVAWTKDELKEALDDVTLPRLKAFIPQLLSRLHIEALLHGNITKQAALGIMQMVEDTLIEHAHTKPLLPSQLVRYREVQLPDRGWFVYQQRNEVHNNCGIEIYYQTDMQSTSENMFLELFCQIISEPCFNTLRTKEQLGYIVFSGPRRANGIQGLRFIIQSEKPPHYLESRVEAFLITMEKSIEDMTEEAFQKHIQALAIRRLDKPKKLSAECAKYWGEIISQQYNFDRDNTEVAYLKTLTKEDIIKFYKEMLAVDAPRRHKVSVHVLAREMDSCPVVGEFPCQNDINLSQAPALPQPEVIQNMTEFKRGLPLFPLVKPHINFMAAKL
# Mot1-301 SUMO: inhibitors of SUMOylation pathway: yeast Mot1-301 growth rescue; S. cerevisiae Mot1-301 growth rescue, ATP luminescence, 38.5C; percent above DMSO median, 100 means doubled; growth rescue, % at 18.8 µM; 1% of 320,000 active; AID 2716;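 active = every valid replicate shows activation above 250% relative to neutral control wells; inactive = the rest, any valid replicate at or below 250%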;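 note: OY570 slx delta 5 strain wells were the positive control but not used for scaling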
# IDE inh: inhibits human insulin-degrading enzyme in HEK cells | inhibition, % at 5.59 µM | P14735 | 0.41% of 320,000 active | FAbetaB cleavage, fluorescence polarization | AID 434962;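 active = percent inhibition above the average of all tested compounds plus 3 SD, set per screening campaign, cut at about 16% in these data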;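 note: IDE supplied by intact live HEK cells; FP after avidin binding of uncleaved biotin substrate so inhibition keeps polarization high; 0% = DMSO wells and 100% = 60 µM reference IDE inhibitor Ii1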
# LANA-H2B inh: blocks KSHV LANA binding to histone H2A/H2B | Q9QR71 | cell-free LANA-H2A/H2B peptide, fluorescence polarization | inhibition, % (test concentration not listed) | 0.6% of 320,000 active; in the data active = inhibition mostly above about 10%, no sharp cut-off; inactive = mostly below about 6.7%
# An asterisk follows results filed as active; / = no result given; + = active, no number. In the library only some 2.1% were active in any assay of this set; here they are far more common.
SMILES,HDAC3 inhib,IDE cell activ,Mot1-301 SUMO,IDE inh,LANA-H2B inh
O=C(C[C@@H]1C/C=C\C[C@@H](Cc2ccc(F)cc2)C(=O)OC[C@H]2CCCN2C1=O)NCCO,-4,5,11,1,-2
COc1ccc(CC(=O)N(Cc2ccccc2)c2ccccc2)cc1S(=O)(=O)N1CCOCC1,-1,-2,45,9,16*
CN(CC(=O)Nc1ccc(N2CCOCC2)cc1)C(=O)COc1ccccc1F,1,4,-9,-3,-4
COc1ccc(CCN2CC(C(=O)NCCN3CCCC3=O)CCC2=O)cc1 (stereo not given),1,-9,-14,6,-3
CCOc1ccc(CCNC(=O)COC(=O)COc2ccc(C(=O)CC)cc2)cc1OCC,10,-4,5,1,0
O=C(COc1ccc(F)cc1)Nc1c(C(=O)N2CCC(N3CCCCC3)CC2)oc2ccccc12,5,0,-7,1,4
O=C(NCc1ccncc1)C(=O)NC1CC1,-5,-2,6,3,+
COc1ccc(OC)c(S(=O)(=O)ON2C(=O)c3ccccc3C2=O)c1,37*,-8,66,3,6
O=C(COc1cccc2cccnc12)Nc1cccc(S(=O)(=O)N2CCCC2)c1,1,30*,5,-3,-5
Cc1ccccc1OCC(=O)Nc1ccccc1-c1ccccc1,18,2,-8,5,0
O=C1Nc2ccc(Br)cc2C12NNc1ccccc1O2 (stereo not given),10,7,309*,3,-9
Cc1ccc(-c2c3c(=O)n(C)c(=O)n(C)c3cn2Cc2cccnc2)cc1,2,8,221,-1,-3
O=C(CSc1nc(=O)n(CCCN2CCOCC2)c2c1CCC2)Nc1cccc(F)c1,1,-3,3,1,-1
CCC(C)(C)n1nnnc1C(c1ccc2ncccc2c1)N1CCCC(C)C1 (stereo not given),3,1,342*,0,-3
COc1cccc(NC(=O)N2CCCC2C(=O)NC23CC4CC(CC(C4)C2)C3)c1 (stereo not given),-1,0,-12,-2,9
Cc1cccc(N2CC(C(=O)Nc3ccccc3N3CCOCC3)CC2=O)c1C (stereo not given),4,5,-5,1,2
O=C(O)Cn1cc(/C=C2\SC(=O)N(c3ccccc3)C2=O)c2ccccc21,2,2,672*,-3,2
Cc1nc(Cl)sc1C(=O)Nc1cccc(Cl)c1,-1,4,-14,2,-8
COc1ccc2oc(=O)c(C(=O)NCc3ccc4c(c3)OCO4)cc2c1,0,-4,5,1,4
N#Cc1c(Cl)nc(N/N=C/c2ccccc2)c(Cl)c1Cl,2,-1,9,1,-2
COCCN(C(=O)c1snc(C(N)=O)c1N)C(C(=O)NC1CCCCC1)c1ccc(N(C)C)cc1 (stereo not given),3,5,20,2,7
CCN(CC(=O)Nc1ccc(NC(C)=O)cc1)C(=O)c1ccc2c(c1)OCO2,-1,4,-3,3,22*
CC(C)CC1NC(=O)c2ccccc2-n2c1nc1ccccc1c2=O (stereo not given),0,/,0,5,-2
COc1ccccc1Oc1ccc(N2CC(C(=O)OCC(=O)c3ccccc3)CC2=O)cc1 (stereo not given),-1,-1,-1,-3,-1
O=C(c1ccccc1Cl)N1CCN(Cc2ccc3c(c2)OCO3)CC1,1,2,3,-3,0
SMILES,HDAC3 inhib,IDE cell activ,Mot1-301 SUMO,IDE inh,LANA-H2B inh
O=C(CN1C(=O)NC2(CCCCCCC2)C1=O)NCc1ccccc1,1,2,-1,1,-1
COc1ccc(NC(=O)CSc2nc(O)cc(=O)n2-c2ccccc2)cc1,1,5,10,/,-9
CCN(CC)CCCN1C(=O)C(O)=C(C(=O)c2ccc(C)o2)C1c1ccc(C)o1 (stereo not given),-11,-6,-15,3,-5
O=C(NC1CCN(Cc2ccccc2)CC1)C1COc2ccccc2O1 (stereo not given),3,5,273*,-3,-1
Cc1ccc(OCCNC(=O)CCc2nc3sc4c(c3c(=O)[nH]2)CCCC4)cc1,-4,-1,8,5,35*
Cc1ccc(C)c(OCCCN2CCc3ccccc3C2)c1,-7,1,320*,0,0
Cn1nnnc1Sc1ncnc2scc(Br)c12,0,4,342*,2,-2
Cc1csc(NC(=O)c2cc3c(s2)-c2ccccc2OC3)n1,-7,0,4,0,0
CCOc1cc(/C=C2\CCCC(C(=O)C(F)(F)F)=C2O)ccc1O,35*,-5,-9,2,2
O=C(NCCOc1ccccc1)c1cc(S(=O)(=O)N2CCOCC2)ccc1F,/,5,/,2,/
Cc1nnsc1C(=O)Nc1cccc(Cl)c1,-2,2,1,12,25*
COC(=O)C(Cc1ccccc1)NC(=O)c1ccc(NS(=O)(=O)c2ccc3[nH]c(=O)[nH]c3c2)cc1 (stereo not given),7,-1,31,-1,29*
N#Cc1ccccc1NCC(=O)N1CCN(S(=O)(=O)c2ccccc2)CC1,-1,5,-18,2,2
Cc1ccc(C(=O)n2cnnc2N)cc1,44*,2,-7,-1,-2
CCOc1ccc(OCC)c(NC(=O)CN2CCN(CC(=O)NC(C)C)CC2)c1,2,0,57,-2,14*
C/C(=N\N(Cc1ccccc1)c1ccccc1)c1ccncc1,-3,1,209,-4,-8
O=C(/C(=C\c1ccccc1)c1nc2ccccc2[nH]1)c1ccc(Cl)cc1,/,4,+,-4,2
C=CCn1c(=O)/c(=C/c2ccc(Cl)cc2)s/c1=C(/C#N)c1nnc2n1CCCCC2,-2,-4,2,-3,11
COc1ccc(CNC(=O)[C@H](C)NC(=O)C2CCN(S(=O)(=O)c3ccc(F)cc3)CC2)cc1,-4,4,11,6,-1
COc1ccc(CCN2C(=NC(=O)CC(C)C)SC3CS(=O)(=O)CC32)cc1OC (stereo not given),-2,-4,196,-1,22*
O=C(NCc1cccc(Cl)c1)c1ccc2c(c1)SC1=NS(=O)(=O)CCN12,4,2,136,-4,16*
CC(=O)C[C@@H](O)CC(=O)[C@@H]1OC(=O)CCCCCCCCc2ccccc21,-5,4,27,3,9.2*
O=S(=O)(c1ccc2[nH]c3c(c2c1)CCCC3)N1CCCCC1,0,4,7,-1,18*
